# Epigenetic reg = epigenetic control regulation, reporter derepression | actives 0.2% (n = 280,000) | Potency, µM (titrated, usually from 53.9 µM), actives largely listed as activators | murine LDR cells, GFP reporter derepression, 30 h; note: nearly all actives have a fitted effect of over 60% in size
#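 In this reporter-derepression format, murine cells bearing a silenced integrated CMV-GFP locus incubate with test compound (30 h, 37 C), then are washed and imaged; fluorescent objects of 20–120 um count as induced cells.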
# Vif-APOBEC3G blk = inhibitors of Vif-APOBEC3G interaction | Q9HC16 | HeLa A3G-eYFP + Vif (tagged APOBEC3G with the HIV-1 protein that degrades it), YFP fluorescence, overnight | Potency, µM (titrated, usually from 46.1 µM), usual class: inhibitors | actives 0.076% (n = 410,000) | AID 602310; note: nearly all actives have a fitted effect of over 60% in size
#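 HeLa cells stably expressing Vif and C-terminally eYFP-tagged A3G, seeded overnight at 37 deg C, then exposed to compound by pintool overnight at 37 deg C. Rise in yellow fluorescence (Ex 488/Em 500-530, Acumen) marks blocked Vif-driven A3G degradation.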
# MBNL1 CUG block = MBNL1-poly(CUG) RNA binding inhibition. Q9NR56. TR-FRET MBNL1-His/biotin-(CUG)12 binding, 665/545 ratio. Potency, µM (series often up to 57.5 µM), usual class: inhibitors. actives 0.036% (n = 280,000); active = well fitted inhibition curve with a large enough effect in the signal ratio, with a control signal flat, not every such curve was filed as active; inconclusive = small, poorly fitted or top-dose-only effect, or effect the other way, or a change in a side signal; inactive = no such curve, though single readings can be large or run the other way; the % refers to the signal ratio
# Target sequence (Q9NR56 whole entry, looked up): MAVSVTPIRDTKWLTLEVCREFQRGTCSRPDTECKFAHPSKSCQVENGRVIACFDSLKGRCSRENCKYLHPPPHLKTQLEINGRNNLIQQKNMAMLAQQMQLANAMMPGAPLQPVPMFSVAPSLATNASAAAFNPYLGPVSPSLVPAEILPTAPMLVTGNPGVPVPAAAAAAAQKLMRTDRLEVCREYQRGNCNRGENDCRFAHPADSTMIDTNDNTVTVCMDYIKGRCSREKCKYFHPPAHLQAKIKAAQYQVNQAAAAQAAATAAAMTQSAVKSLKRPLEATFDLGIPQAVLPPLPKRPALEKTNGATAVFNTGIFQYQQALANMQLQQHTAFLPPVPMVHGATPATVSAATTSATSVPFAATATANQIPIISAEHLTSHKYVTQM
#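 TR-FRET readout: Ex 340 nm, 665/545 nm emission ratio, normalized to buffer-only (basal) and MBNL1-(CUG)12 controls. Complex of MBNL1-His with Biotin-(CUG)12, compounds 92 nM–58 uM, incubated 60 min at room temperature.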
# PTAP TSG101 blk = blocks PTAP/TSG101 interaction to inhibit HIV-1 budding. Q99816. Fluorescence polarization, FITC-PTAP peptide / Tsg101 binding. Potency, µM (series often up to 115 µM), actives largely listed as inhibitors. 340,000 tested, under 10 active. AID 493005; active = well fitted inhibition curve with a large enough effect in the main read-out, with a control signal flat, not every such curve was filed as active; inconclusive = small, poorly fitted or top-dose-only effect, or effect the other way, or a change in a side signal; inactive = no such curve, though single readings can be large or run the other way
#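 Fluorescence anisotropy tracks displacement of a FITC-tagged PTAP peptide (50 nM) from the Tsg101 binding domain (10 uM), following a 20 min room-temperature incubation at pH 7.5.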
# CBFb RUNX1 block = CBF-beta/RUNX1 interaction disruption. Q01196+Q13951. AlphaScreen CBFb-His/RUNX1-biotin binding, biochemical. Potency, µM (titrated, usually from 59.8 µM), usual class: inhibitors. 230,000 tested, under 10 active. AID 1477
#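 Bead-based AlphaScreen assay; binding partners His-tagged CBF-beta and biotinylated RUNX1 at 30 nM each. Compound exposure 15 min after a 20-min protein preincubation; bead step 90 min; all steps at room temperature.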
# Vif-APOBEC3F blk = inhibitors of Vif-A3F interaction; AID 602313; Potency, µM (titrated, usually from 46.1 µM); actives 0.2% (n = 390,000); HeLa A3F-eYFP + Vif (tagged APOBEC3F with the HIV-1 protein that degrades it), YFP fluorescence increase; note: nearly all actives have a fitted effect of over 65% in size
#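 HeLa cells stably expressing A3F-eYFP plus Vif, plated and incubated overnight at 37 deg C, then exposed to compounds overnight at 37 deg C. Blocked degradation read as raised yellow fluorescence (Ex 488/Em 500-530).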
# A number is an active result; n = inactive; u = inconclusive; x = no result shown; ! = a repeat was not active; [ ] = remark or other dose. Compounds with a hit are over-represented: about 0.37% of the library has one in this group of screens. Unless noted, calls come from the whole dose curve; as a rule, active = well fitted curve in the direction sought with a large enough effect; inconclusive = small, poorly fitted or top-dose-only effect, or another doubt; inactive = no such curve, though single readings can be large; an effect the other way counts as inactive or inconclusive.
SMILES,Epigenetic reg,Vif-APOBEC3G blk,MBNL1 CUG block,PTAP TSG101 blk,CBFb RUNX1 block,Vif-APOBEC3F blk
Cc1ccc(S(=O)(=O)Oc2ccccc2/C=N/NC(N)=S)cc1,n,n,n,n,n,n
CCCCC1=CC2=C(c3ccco3)C(=O)C(C)(OC(=O)c3ccc(OC)cc3)C(=O)C2=CN1Cc1ccccc1 (stereo not given),17.8µM,n,u,n,u,u
OCCCn1c(C2CCCN2c2nc(-c3ccc(Cl)cc3)cs2)nc2cc(Cl)c(Cl)cc21 (stereo not given),x,n,x,n,x,22.4µM
COc1cc(N2CCCC2)c(OC)cc1/C=C(/C#N)c1cccc(F)c1,3.16µM,5.01µM,n,n,x,u
Cc1ccc(CNC(=O)c2cccc3c2C(=O)c2ccc(N4CCCCC4)cc2S3(=O)=O)cc1,x,u,x,u,x,22.4µM
COC(=O)C1=COC(C)C2CN3CCc4c([nH]c5cc(OC)c(OC)cc45)C3CC12 (stereo not given),n,n,n,u,n,8.91µM
Oc1ccc(Cl)cc1C=Nc1ccccc1Br,n,n,u,n,n,n
COc1cc(OC)c(/C=C/c2cc3ccccc3c[n+]2C)c(OC)c1,x,n,x,x,x,x
Oc1ccccc1C1C=C(c2ccc3c(c2)OCO3)NC(c2cccc(F)c2)N1 (stereo not given),x,n,x,x,x,x
C/C(=N\Nc1nc(C)cc(-c2ccccc2)n1)c1ccc(F)cc1,x,n,n,n,x,20µM
O=[N+]([O-])c1ccc(Cl)c(S(=O)(=O)/N=C(/Sc2ccc(Br)cc2)c2ccccc2)c1,x,n,x,x,x,x
O=C(COC(=O)c1cc(-c2ccccc2)nc2c(Cl)cccc12)c1ccc(F)cc1,n,n,x,x,x,n
CCCCn1c(N)c(N(Cc2ccccc2OC)C(=O)c2ccc([N+](=O)[O-])s2)c(=O)[nH]c1=O,x,u,x,n,x,12.6µM
C#CCOc1c(Cl)cc(/C=N/NC(N)=S)cc1OCC,n,n,n,n,n,u
CCC(C)N1C(=O)/C(=C/c2c(NCCCOC(C)C)nc3c(C)cccn3c2=O)SC1=S (stereo not given),3.16µM,u,n,u,n,n
O=Cc1c2[nH]c3ccccc3c2cc2[nH]c3ccccc3c12,12.6µM!,x,x,x,u,x
O=C(Nc1ccc(N2CCCC2)cc1)c1cccc(F)c1,n,u,n,n,n,n
COc1cc2c(cc1OC)-c1cc3nc4ccccc4nc3n1C(C)(C)C2,n,x,x,x,x,x
N#C/C(=C/c1ccc(N2CCCCCC2)o1)c1cccc(F)c1,u,u,n,u,n,5.01µM
O=C(NCC1CCCO1)c1cccc2c1C(=O)c1ccc(N3CCC(Cc4ccccc4)CC3)cc1S2(=O)=O (stereo not given),x,u,x,u,x,25.1µM
CCOc1c(Cl)cc(/C=N/NC(N)=S)cc1OC,n,n,x,n,n,11.2µM
Cc1ccc(C)c(N2CCN(C(=O)CCn3c(=O)c4cccn4c4cccnc43)CC2)c1,n,n,x,x,x,n
N#C/C(=C/c1ccc(N2CCCCCC2)o1)c1ccc(F)cc1,x,u,x,u,x,28.2µM
CC1=C(C(N)=O)C(c2cccc(Br)c2)n2nc(SCc3ccccc3)nc2N1 (stereo not given),n,n,x,x,x,n
CCCCC1=CC2=C(c3ccco3)C(=O)C(C)(OC(=O)c3ccc(OC)cc3)C(=O)C2=CN1CCOC (stereo not given),n,n,n,n,n[13.1 µM],n
SMILES,Epigenetic reg,Vif-APOBEC3G blk,MBNL1 CUG block,PTAP TSG101 blk,CBFb RUNX1 block,Vif-APOBEC3F blk
COc1ccc(/C(C)=N/Nc2nc(C)cc(-c3ccccc3)n2)cc1,x,n,x,n,x,n
Cc1cc(C)cc(Nc2nc3ccccc3c(=O)[nH]2)c1,n,n,n,n,n,u
O=C(NCc1ccccc1Cl)c1cccc2c1C(=O)c1ccc(-c3ccc(OC(F)(F)F)cc3)cc1S2(=O)=O,x,n,x,n,x,12.6µM
O=C(Cc1ccc(OCCCc2ccccc2)cc1)NO,x,n,x,x,x,x
C(=C\c1ccnc2ccccc12)/c1ccc(N2CCOCC2)cc1,x,n,x,x,x,x
C=CCN1C=CC(=C/C=C(/C#N)C(=O)OCC)C=C1,u,u,u,u,n,11.2µM
O=C(NCc1ccccc1)c1cccc2c1C(=O)c1ccc(/C=C/c3ccccc3)cc1S2(=O)=O,x,n,x,n,x,10µM

# Screens from PubChem.
